Reference: PubChem BioAssay (EPA / NIEHS)
Calls of active or inactive are those of the source. How the source made its calls: active means hit-call score of the fitted dose curve at least 0.9, where 1 is the maximum; inactive means score below 0.9.

Test: APR_HepG2_CellCycleArrest_1hr: Apredica 1-hour HepG2 Assay for Cell Cycle Arrest (AID 2282666)
Conditions: high-content imaging, actives raise or lower the signal
Method: APR_HepG2_1hr is a cell-based, multiplexed-readout assay that uses HepG2, a human liver cell line, with measurements taken at 1 hour after chemical dosing in a 384-well plate.APR_HepG2_CellCycleArrest_1hr is one of 10 assay component(s) measured or calculated from the APR_HepG2_1hr assay. It is designed to make measurements of cell phenotype, a form of morphology reporter, as detected with fluorescence intensity signals by HCS Fluorescent Imaging technology.Data from the assay component APR_HepG2_CellCycleArrest_1hr was analyzed into 1 assay endpoint. This assay endpoint, APR_HepG2_CellCycleArrest_1hr, was analyzed with bidirectional fitting relative to DMSO as the negative control and baseline of activity. Using a type of morphology reporter, measures of all nuclear dna for gain or loss-of-signal activity can be used to understand the signaling at the pathway-level as they relate to the gene . Furthermore, this assay endpoint can be referred to as a primary readout, because this assay has produced multiple assay endpoints where this one serves a signaling function. To generalize the intended target to other relatable targets, this assay endpoint is annotated to the cell cycle intended target family, where the subfamily is arrest.
Cells were treated with dimethyl sulfoxide (DMSO) as a solvent control at a final concentration of 0.5% v/v or with compounds in DMSO with a resulting final DMSO concentration of 0.5% v/v. Compound treatment was done at concentrations of 0.39, 0.78, 1.56, 3.12, 6.24, 12.5, 25, 50, 100, and 200 uM in duplicate on each plate. Cells were treated with compounds for 1, 24, or 72 hr. Carbonyl […] m-chloro-phenylhydrazone (CCCP) and taxol were used as positive controls for mitochondrial function and cytoskeletal stability, respectively; DMSO served as the negative control for this experiment. Cells were fixed by the direct addition of 50 uL formaldehyde in Hank's Balanced Salt Solution (HBSS) to a final concentration of 3.7%. After incubation in the fixation medium for 30 min at room temperature (293-298 K), cells were rinsed twice with HBSS and treated with cell permeabilization buffer (16 uL of 0.5% Triton X-100) for 10 min at room temperature (293-298 K) before labeling. For mitochondrial membrane potential and mitochondrial measurements, pre-fixed cells were incubated with 50 uL of MitoTracker Red CMXRos (Invitrogen) at a concentration of 250 nM for 30 min before fixation. In the remaining cases, post-fixed cells were labeled by incubation with a multiplexed mixture of primary antibodies in HBSS for 60 min at room temperature (293-298 K) to detect immunoreactivity of c-Jun (1:500), phospho-histone H3 (1:100), phospho-histone H2A.x (1:200), p53 (1:400), alpha-tubulin (1:200) and Hoechst 33342 (2 ug/mL). Cells were labeled for multiplexed imaging on two separate plates: a) Hoechst 33342, MitoTracker Red, phospho-histone H3, and alpha-tubulin, and b) Hoechst 33342, phospho-histone H2A.x, and c-Jun. A final rinse with HBSS (50 uL) was performed before analysis. The primary and secondary antibodies for the proteins were phospho-histone H3 (rabbit anti-phospho-histone H3 and FITC-donkey anti-rabbit IgG), phospho-histone H2A.x (mouse anti-phospho-histone H2A.x and FITC-donkey anti-mouse IgG), c-Jun (rabbit anti-phospho-c-Jun and Cy3-donkey anti-rabbit IgG), p53 (sheep anti-p53 and Cy5-donkey anti-sheep IgG), alpha-tubulin (mouse anti-alpha-tubulin and Cy5-donkey anti-mouse IgG). These antibodies are available as the CellCiphr HepG2 assay kit (Millipore).Digital images of each well were captured using a Cellomics ArrayScan VTI (Thermo Scientific Cellomics) (0.8 NA objective, 0.63x optical coupler, and XF-93 filter set) at 20x magnification. The images were acquired using the autofocus feature of the ArrayScan instrument, which entails the following steps. First, the camera focuses on channel 1 (Hoechst 33342), where nuclei are identified. Second, a Z offset of 1 um is used for capturing mitochondria (MitoTracker Red). […]

**Q.** Which outcome does the source give for `CCCCOC(=O)[C@@H](C)Oc1ccc(Oc2ccc(C(F)(F)F)cn2)cc1` here?
**A.** The outcome was “inactive”.

**Q.** With `CCOC(=O)COc1cc(-n2ncc(C(F)(F)F)c(C)c2=O)c(F)cc1Cl` as the compound, how does the outcome read?
**A.** The outcome was “inactive”.

**Q.** Which outcome does the source give for `CCCCCOC(=O)COc1cc(N2C(=O)C3=C(CCCC3)C2=O)c(F)cc1Cl` here?
**A.** The outcome was “inactive”.

**Q.** With `Oc1ccc(C(c2ccc(O)cc2)C(Cl)(Cl)Cl)cc1` as the compound, how does the outcome read?
**A.** Its outcome is “inactive”.

**Q.** Which outcome does the source give for `CCOC(=O)C(C)Oc1ccc(Oc2cnc3cc(Cl)ccc3n2)cc1` (stereo not given) here?
**A.** The outcome was “inactive”.

**Q.** With `C#CCOC(=O)[C@@H](C)Oc1ccc(Oc2ncc(Cl)cc2F)cc1` as the compound, how does the outcome read?
**A.** The outcome was “inactive”.

**Q.** For `CN(C)C(=O)Nc1ccc(Cl)c(Cl)c1`, which outcome is on record?
**A.** The outcome was “inactive”.

**Q.** With `COC(=O)c1ccccc1C(=O)O` as the compound, how does the outcome read?
**A.** The outcome was “inactive”.

**Q.** With `COc1c(Cl)ccc(Cl)c1C(=O)O` as the compound, how does the outcome read?
**A.** Its outcome is “inactive”.

**Q.** Which outcome does the source give for `CCOC(=O)[C@H](C)Oc1ccc(Oc2nc3ccc(Cl)cc3o2)cc1` here?
**A.** The outcome was “inactive”.

**Q.** With `COC(=O)c1ccc(I)cc1S(=O)(=O)NC(=O)Nc1nc(C)nc(OC)n1` as the compound, how does the outcome read?
**A.** Its outcome is “inactive”.

**Q.** With `CC(C)(c1ccc(O)cc1)c1ccc(O)cc1` as the compound, how does the outcome read?
**A.** Its outcome is “inactive”.

**Q.** With `CCOC(=O)NCCOc1ccc(Oc2ccccc2)cc1` as the compound, how does the outcome read?
**A.** The outcome was “inactive”.

**Q.** With `S=C([S-])NCCNC(=S)[S-].[Mn+2]` as the compound, how does the outcome read?
**A.** Its outcome is “inactive”.

**Q.** For `CCCCOC(=O)C(C)Oc1ccc(Oc2ccc(C(F)(F)F)cn2)cc1` (stereo not given), which outcome is on record?
**A.** The outcome was “inactive”.

**Q.** Which outcome does the source give for `OB(O)O` here?
**A.** The outcome was “inactive”.

**Q.** For `CCC(C)OC(=O)N1CCCCC1CCO` (stereo not given), which outcome is on record?
**A.** The outcome was “inactive”.

**Q.** For `CCCCC(CC)COC(=O)c1ccccc1C(=O)O` (stereo not given), which outcome is on record?
**A.** Its outcome is “inactive”.

**Q.** Which outcome does the source give for `COC(=O)c1ccc(CNS(C)(=O)=O)cc1S(=O)(=O)NC(=O)Nc1nc(OC)cc(OC)n1` here?
**A.** The outcome was “inactive”.

**Q.** With `c1ccc2[nH]c(-c3cscn3)nc2c1` as the compound, how does the outcome read?
**A.** The outcome was “inactive”.

**Q.** For `COC(=O)c1cccc(C)c1S(=O)(=O)NC(=O)Nc1nc(OCC(F)(F)F)nc(N(C)C)n1`, which outcome is on record?
**A.** The outcome was “inactive”.

**Q.** Which outcome does the source give for `CC1(C)C(C=C(Cl)Cl)C1C(=O)OCc1cccc(Oc2ccccc2)c1` (stereo not given) here?
**A.** Its outcome is “inactive”.

**Q.** With `CCN(Cc1c(F)cccc1Cl)c1c([N+](=O)[O-])cc(C(F)(F)F)cc1[N+](=O)[O-]` as the compound, how does the outcome read?
**A.** Its outcome is “inactive”.

**Q.** With `COC(=O)c1ccccc1S(=O)(=O)NC(=O)Nc1nc(OC(F)F)cc(OC(F)F)n1` as the compound, how does the outcome read?
**A.** The outcome was “inactive”.

**Q.** For `CSC(=O)c1cccc2nnsc12`, which outcome is on record?
**A.** Its outcome is “inactive”.

**Q.** Which outcome does the source give for `COC(=O)CSc1cc(N=c2sc(=O)n3n2CCCC3)c(F)cc1Cl` here?
**A.** The outcome was “inactive”.

**Q.** Which outcome does the source give for `CCOC(=O)C(C)Oc1ccc(Oc2nc3ccc(Cl)cc3o2)cc1` (stereo not given) here?
**A.** The outcome was “inactive”.

**Q.** With `CCCN(CCC)c1c([N+](=O)[O-])cc(C(F)(F)F)c(N)c1[N+](=O)[O-]` as the compound, how does the outcome read?
**A.** The outcome was “inactive”.

**Q.** With `O=C(O)C1(C(=O)Nc2ccc(Cl)cc2Cl)CC1` as the compound, how does the outcome read?
**A.** Its outcome is “inactive”.

**Q.** Which outcome does the source give for `CCCCOCCOCCOCc1cc2c(cc1CCC)OCO2` here?
**A.** Its outcome is “inactive”.

**Q.** For `CC(C)(C)[C@@H](O)[C@@H](Cc1ccc(Cl)cc1)n1cncn1`, which outcome is on record?
**A.** Its outcome is “inactive”.

**Q.** Which outcome does the source give for `CCCCCCC(C)OC(=O)COc1nc(F)c(Cl)c(N)c1Cl` (stereo not given) here?
**A.** Its outcome is “inactive”.

**Q.** For `c1ccc(Nc2ccccc2)cc1`, which outcome is on record?
**A.** The outcome was “inactive”.

**Q.** With `N#CSCSc1nc2ccccc2s1` as the compound, how does the outcome read?
**A.** The outcome was “inactive”.

**Q.** With `CCNc1nc(N)nc(Cl)n1` as the compound, how does the outcome read?
**A.** Its outcome is “inactive”.

**Q.** Which outcome does the source give for `COC(=O)c1c(Cl)nn(C)c1S(=O)(=O)NC(=O)Nc1nc(OC)cc(OC)n1` here?
**A.** Its outcome is “inactive”.

**Q.** For `CCCOC(=O)NCCCN(C)C`, which outcome is on record?
**A.** Its outcome is “inactive”.

**Q.** With `CCSC(=O)N(CC(C)C)CC(C)C` as the compound, how does the outcome read?
**A.** Its outcome is “inactive”.

**Q.** For `C=CCOC(Cn1ccnc1)c1ccc(Cl)cc1Cl` (stereo not given), which outcome is on record?
**A.** Its outcome is “inactive”.

**Q.** Which outcome does the source give for `CCCCC(CC)CN1C(=O)C2C3C=CC(C3)C2C1=O` (stereo not given) here?
**A.** Its outcome is “inactive”.
